About 79,000 compounds went through this panel and 15% of them were active in at least one assay; those are over-represented in the sample as a whole. Unmarked numbers belong to inactive results. Calls of active or inactive are those of the source. Rule as the data show it: active = growth inhibition above about 70%; inactive = the rest. Where a SMILES comes first, the peptide text is derived from it. [ ]: non-standard residue; d: D form. The star is where a group is joined. Cbz = O=C(OCc1ccccc1)*; Aib = CC(C)(N)C(=O)O
How the values were obtained:
[1] = NCI Yeast Anticancer Drug Screen. Data for the rad50 strain (AID 155);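 also: 0% = growth of vehicle-only cultures of the same strain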; details: S. cerevisiae rad50 strain growth inhibition; at 50.0 µM; hits give high values
Method in brief: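 Inhibition values express reduced yeast growth in compound-treated cultures relative to vehicle-treated controls.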

[2] = NCI Yeast Anticancer Drug Screen. Data for the mec2-1 strain (AID 157); details: S. cerevisiae mec2-1 strain, at 50.0 µM, hits give high values
Method in brief: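 Cells of the genetically defined mec2-1 yeast strain are incubated with test compound. Inhibition of growth is calculated against vehicle-treated controls.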

[3] = NCI Yeast Anticancer Drug Screen. Data for the sgs1 mgt1 strain (AID 161);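 also: 0% = growth of cultures given vehicle only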; details: S. cerevisiae sgs1 mgt1 strain, at 50.0 µM, hits give high values
Method in brief: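 Test agents were incubated with a DNA-repair-mutant yeast strain. Growth was then read and compared against vehicle-treated controls.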

[4] = NCI Yeast Anticancer Drug Screen. Data for the cln2 rad14 strain (AID 165);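 also: 0% = growth equal to vehicle treated cultures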; details: S. cerevisiae cln2 rad14 strain, at 50.0 µM, hits give high values
Method in brief: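 The screen exposed genetically defined yeast (cln2 rad14) to test compounds and scored growth inhibition relative to vehicle-treated controls.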

[5] = NCI Yeast Anticancer Drug Screen. Data for the bub3 strain (AID 167); details: S. cerevisiae bub3 mutant strain, at 50.0 µM, hits give high values
Method in brief: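 Steps: expose the mutant yeast strain to compound; grow alongside vehicle-treated cultures; measure growth; express inhibition against the vehicle cultures.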

[6] = NCI Yeast Anticancer Drug Screen. Data for the mlh1 rad18 strain (AID 175); details: S. cerevisiae mlh1 rad18 strain growth inhibition; at 50.0 µM; hits give high values
Method in brief: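 Compound-treated yeast growth, normalised to vehicle controls. Strain bears defined DNA repair mutations.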

SMILES | growth inhibition [1] [%] | growth inhibition [2] | growth inhibition [3] | growth inhibition [4] [%] | growth inhibition [5] | growth inhibition [6]
O=C(Nc1ccccc1C(=O)N/N=C/c1cccc(O)c1)c1ccccc1 | 9.5 | 24.8% | 12.9% | -20 | 34.5% | 4.55%
Nc1cccc(C(F)(F)F)c1N | -13.6 | -15.4% | -6.7% | -24.4 | -13.6% | 8.3%
Nc1ccc(C(=O)c2ccccc2)cc1Cl | 60.7 | 35% | 56.4% | 6.75 | 36.2% | 36.1%
CCN(CC)CC1CCCCCCCCCCC1=O (stereo unspecified) | -30.3 | -17.9% | -32.7% | 17.4 | -44% | -28.9%
COc1cc(C)cc(C(=O)C2=NNCC2c2ccccc2)c1O (stereo unspecified) | 23.1 | 19.4% | 26.8% | 10.9 | 17.1% | 16.2%
Cc1cc(C)cc(NC(N)=S)c1 | 11.8 | -0.25% | 6.9% | -5.3 | 10.6% | 11.7%
CC(=O)NNc1nc(C)c(C(/C=C/c2ccc([N+](=O)[O-])cc2)=N/NC(N)=O)s1 | 23.6 | -12.7% | 24.2% | 16.6 | 8.75% | 10.3%
CC(C)(NC(=O)C(C)(C)NC(=O)OCc1ccccc1)C(=O)O (Cbz-[Aib]-[Aib]-OH) | 6.05 | -3.6% | 3.9% | 14.1 | 0.25% | -64.5%
O=c1ccn(-c2ccccn2)c(=O)n1-c1ccccn1 | 18.9 | -15.9% | 2.95% | 24.3 | -6.35% | -31.8%
Cc1cn(C(=O)NC23CC4CC(CC(C4)C2)C3)c(=O)[nH]c1=O | 14.8 | 1.6% | 11.1% | 9.65 | 10.9% | 82.2% (active)
CCn1cc(C(=O)O)c(=O)c2ccc(-c3cn[nH]c3C)nc21 | 44.5 | 34.1% | 34.6% | 4.45 | 12.2% | 29.9%
CCOC(=O)c1ccc(NC(=S)Nc2ccccc2S)cc1 | 16.4 | 16.4% | 22.9% | 9.35 | 10.1% | 11.9%
NC(=O)[C@@H]1CCCN1C(=O)c1cccnc1 | -14.9 | -18.2% | -12.9% | -14.7 | 4.75% | -13%
O=C(O)C(O)C(O)C(O)C(O)C(=O)O.[Cu+2] (stereo unspecified) | 1.2 | -6.15% | 2.25% | 0 | -4.4% | 15.2%
CCCCCCCCCCCCCCCC(=O)ON1C(=S)NC(C)(c2ccccc2)C1=S (stereo unspecified) | -0.65 | 5.45% | 9.15% | -4.05 | 13.4% | -17.6%
COc1cccc(/C(C#N)=C\O)c1 | -17.2 | -36.9% | -29.9% | 3.2 | -42.9% | -8.8%
CC(=O)c1ccc2c(c1)-c1ccc(C(C)=O)cc1-2 | -11.9 | -0.7% | -14.4% | -11 | -10.8% | -7.6%
CCOC(=O)Nc1cc2c(c(N)n1)N=C(c1ccc(Cl)cc1Cl)CN2 | 33.4 | -29.5% | 25.6% | -5.1 | -6% | -8.45%
C1=NC(c2ccccc2)=CN(C2CCCCCCC2)C1(c1ccccc1)C1CCCCCCC1 (stereo unspecified) | 40 | 72.2% (active) | 40.2% | 45.6 | 61.4% | 50.4%
Cn1cnc2nc(N)[nH]c(=O)c21 | 37.2 | 6.45% | 2.5% | -14.4 | -0.95% | 13.7%
CNc1cc(S(=O)(=O)O)ccc1C | 1.45 | -4.45% | -2.6% | 3.9 | 10.6% | -5.05%

SMILES | growth inhibition [1] [%] | growth inhibition [2] | growth inhibition [3] | growth inhibition [4] [%] | growth inhibition [5] | growth inhibition [6]
CCCCC(/C=C(/C)C(=O)O)CC (stereo unspecified) | 6.9 | 1.6% | 3.9% | -1.8 | 3.3% | 0.9%
CN(C(=O)c1ccc(Cl)c(Cl)c1)C(c1ccco1)P(=O)(c1ccccc1)c1ccccc1 (stereo unspecified) | 54 | 46.2% | 78.4% (active) | 17.2 | 50.4% | 45.9%
CC1CCCCC1(O)C(C(=O)O)c1ccccc1 (stereo unspecified) | -8.1 | -9.85% | 0.3% | -1.95 | -22% | -29.6%
CCCOC(=O)c1cc(C(=CCC[C@H]2CC[C@@]3(C)[C@@H](CC[C@@H]4[C@@H]3CC[C@]3(C)[C@@H](C(C)CCCC(C)C)CC[C@@H]43)C2)c2cc(Cl)c(O)c(C(=O)OCCC)c2)cc(Cl)c1O (stereo partly specified) | 8.7 | -9.05% | -0.55% | 5.65 | -4.05% | -45%
CCOC(=O)OC1CCC2(C)C(=CCC3C2CCC2(C)C(C(C)CCCC(C)C)CCC32)C1 (stereo unspecified) | -3.95 | -19.1% | 0.6% | 9.5 | 4.25% | -4.3%
CCC(CC)(C[NH-])C[NH-].[Cl][Pt+2][Cl] | 10 | 41.7% | 10% | 16.2 | 18.2% | -7.95%
CCC(C)SC1=NC(N)=NC2=NC=NC21 (stereo unspecified) | -11.6 | -2.85% | -9.3% | -21.8 | 6.05% | 4.25%
CC(=O)NCCO | -12.7 | -22.8% | -12.7% | -19.4 | 3.9% | 7.25%
CC(=O)Nc1c(C(=N)C#N)ncn1CCO | 2.3 | 10.2% | 8.35% | 11.2 | -3.65% | 5.5%
CC1CC(=O)c2c(O)ccc(O)c21 (stereo unspecified) | -6.1 | -3.65% | -8.9% | -17.4 | -8.15% | 12.2%
O=C(O)c1ccc(OC2CCCCC2)cc1 | 6.85 | 12.1% | 42.1% | 18.6 | 11.4% | 30.9%
ClCc1nnc(-c2ccccc2)o1 | 14.8 | -2.9% | -16.2% | -43 | -16.2% | -4.75%
COc1ccc(/C=C2\Oc3cc(OC(C)=O)ccc3C2=O)cc1 | -66.9 | -44.6% | -15.2% | 12.2 | -14.6% | -21.8%
CC(=O)NC(C=O)C(O)C(O)C(O)C(=O)O (stereo unspecified) | 21.7 | -11.4% | 2.3% | 23.1 | 8% | 10.5%
CCCCCCCCCCOC(=O)Nc1cccc(O)c1 | 29.8 | 92.8% (active) | 95.4% (active) | 18.9 | 96.9% (active) | 86.5% (active)
COC(=O)C1(CC(=O)c2ccc(Cl)cc2)NC(=S)NC(=O)C1C#N (stereo unspecified) | 13.6 | 12.6% | 8% | 7.95 | -10.9% | 22.5%
C1=C2CCc3ccc(o3)CCC(=C1)O2 | 7.55 | 14.8% | 10.2% | -23.7 | -0.05% | 1.35%
Cc1cc(=O)oc2cc(OCc3ccccc3)cc(O)c12 | 22.8 | 4.2% | 21.8% | -3.3 | 6.45% | 12.8%
CC(NC(=O)C(NC(=O)c1ccc[n+](Cc2ccccc2)c1)C(C)C)C(N)=O (stereo unspecified) | 0.45 | 8.05% | -2.6% | -6.2 | -1.95% | 23.4%
CC1(C)C=C(C(Cl)c2ccccc2)C(=O)c2ccccc21 (stereo unspecified) | -1 | 6.6% | 0% | -4.6 | -3.7% | -7.15%

— PubChem BioAssay (NCI)
